Screening data from PubChem BioAssay.
Most compounds without a hit are left out; they make up all but 21% or so of the library.
Shiga inhibitor = Shiga toxin inhibition. AID 2315. 9.2% of 290,000 active. inhibition, % at 38.7 µM. Vero cells, Shiga toxin protein synthesis inhibition reporter; in the data active = inhibition mostly above about 28%, no sharp cut-off; inactive = mostly below about 43%
Pf growth 96h = P. falciparum growth inhibition at 96 hour, primary screen for plastid delayed-death inhibitors; P. falciparum luciferase reporter growth, 96 h; Potency, µM (doses to about 28.7 µM), usual class: inhibitors; 6.9% of 320,000 active
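Cell-based qHTS: luciferase-tagged P. falciparum in erythrocytes (2% hematocrit, 0.05% parasitemia final) incubated with compounds for 96 hours, 37 C, 5% CO2; luciferase detection reagent then added and luminescence measured.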
Cycloheximide cs = counter-screen hit for Shiga toxin inhibitors, cycloheximide. cell reporter, cycloheximide protein synthesis inhibition counterscreen. max response, %. 12% of 300,000 active; in the data active = max response mostly above about 13%, no sharp cut-off; inactive = mostly below about 14%; also: read at 38.3 µM for the half of the compounds with a filed dose
NS1 inh = inhibitors of influenza NS1 protein function; Potency, µM (titrated, usually from 46.1 µM); 0.4% of 270,000 active; calls by dose curve; also: actives are rising curves; nearly all actives have a fitted effect of over 50% in size
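In this qHTS, NS1 from influenza A is expressed in budding yeast, where it slows growth. Cells are switched from glucose to 2% galactose medium (pH 6.0, -URA), treated with compound, and growth recovery is read at OD600.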
Pf growth 48h = P. falciparum growth inhibition at 48 hours (one generation) | AID 504832 | Potency, µM (top dose mostly 28.7 µM), most hits filed as inhibitors | 5.9% of 310,000 active | P. falciparum luciferase growth in erythrocytes, 48 h
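Compounds are pin-transferred into medium, infected erythrocytes (2% hematocrit, 0.1% parasitemia final) are added, and plates sit one parasite generation at 37 C in 5% CO2. Detection reagent is then added and luminescence measured.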
SARS PLpro yeast = inhibitors of SARS-CoV papain-like protease in yeast; S. cerevisiae expressing SARS-CoV PLpro, growth rescue; Potency, µM (top dose mostly 32.9 µM), hits mostly activators; 0.19% of 330,000 active; AID 485353; calls by dose curve; also: nearly all actives have a fitted effect of over 55% in size
Hits are given with their value; 0 = inactive; ? = inconclusive; - = no result shown; [ ] = dose if it differs, or a comment. Unless noted, calls follow the shape of the dose curve; as a rule, active = well fitted inhibition curve with a large enough effect; inconclusive = small, poorly fitted or top-dose-only effect, or another doubt; inactive = no such curve, though single readings can be large or run the other way.

SMILES	Shiga inhibitor	Pf growth 96h	Cycloheximide cs	NS1 inh	Pf growth 48h	SARS PLpro yeast
COc1ccc(N(CC(=O)N2c3ccccc3CC2C)S(=O)(=O)c2c(C)noc2C)cc1 (configuration not stated)	0	0	0	0	12µM	0
Cc1ccc(NS(=O)(=O)c2c(C)nc3sccn3c2=O)cc1	0	0	0	0	0	0
Cc1cc(C)nc(N2CCC(C(=O)NCc3ccccc3)CC2)n1	0	?	0	0	0	0
O=C(C[n+]1ccc(CCSc2ccc(F)cc2)cc1)c1ccccc1	0	0	0	-	0	0
Cc1ccc(SCC(CC(C)C)N2CCN(C)CCC2=O)cc1 (configuration not stated)	71.7	-	32.7	-	-	-
COc1ccc(SCC(CC(C)C)N2CCN(C)CCC2=O)cc1 (configuration not stated)	52.7	-	25.3	-	-	-
CN(C)CC/C=C1/c2ccccc2Sc2ccc(Cl)cc21	0	?	0	0	10µM	0
Cc1ccccc1CN1CCSc2sccc2C1=O	0	0	0	-	?	0
CCOC(=O)Cn1c(=O)oc2cc(S(=O)(=O)NC3CCCCC3)ccc21	0	?	0	0	0	0
Cn1nnnc1Sc1ncnc2scc(-c3cccs3)c12	-	?	-	-	?	0
COc1cc2c(-c3ccc4cc[nH]c4c3)c(-c3ccc(C#N)cc3)oc(=O)c2cc1OC	-	?	-	-	9.3µM	0
CCOC(=O)C1CC(C)=C(C)CC1C(=O)O (configuration not stated)	0	0	0	0	0	0
Cn1c(SCC(=O)NCc2ccco2)nnc1-c1ccc(S(=O)(=O)N2CCOCC2)cc1	0	12µM	0	0	0	0
Cc1cccc(NC2=C(Cl)C(=O)OC2OC(C)C)c1 (configuration not stated)	0	0	0	-	0	0
Nc1ccc(-c2nnn(Cc3ccccc3F)n2)cc1	55.0	?	32.2	0	0	0
Cn1c(-c2sccc2OCc2ccccc2)n[nH]c1=S	0	?	0	0	10.4µM	?
O=[n+]1c2c(n([O-])c3cc(F)c(N4CCCC4)cc31)CCCC2	60.6	?	30.3	0	0	0
CCc1nc(C)cn1S(=O)(=O)c1ccc(Br)cc1	0	?	0	0	0	0
CCOc1cc(CNCCc2ccc(S(N)(=O)=O)cc2)ccc1OCc1ccc(Cl)cc1	0	?	0	0	9.3µM	?
CC(C)(C)NC(=O)Cn1ccc(=N)c2ccccc21	0	0	0	0	?	0
CCOC(=O)c1ccc(-c2ccc3c(=O)c4ccccc4n(C)c3c2)cc1F	0	0	0	0	0	0
Cc1ccc(CNS(=O)(=O)c2cn(C)c(=O)n(C)c2=O)cc1	0	0	0	0	0	0
COC(=O)c1cccc(CSC(=S)N2CCCC2)c1	0	0	30	0	0	0
Cc1ccc(CN=c2c([N+](=O)[O-])nn(-c3cccc(C)c3)n2O)cc1	0	0	25.1	0	0	0
Cc1ccccc1Cn1nnc(-c2ccc(F)cc2)n1	29.9	0	19.1	0	0	0
SMILES	Shiga inhibitor	Pf growth 96h	Cycloheximide cs	NS1 inh	Pf growth 48h	SARS PLpro yeast
Fc1ccc(Cn2nnc(-c3ccc(Cl)cc3)n2)cc1	55.8	0	34.5	0	0	0
CCOC(=O)N1CCN(C(=O)c2ccc3nc4ccsc4c(=O)n3c2)CC1	0	8.28µM	0	0	0	0
Cc1cc(C)n(CCC(=O)N/N=C/c2ccc(O)cc2)n1	0	0	0	0	0	0
CCOC(=O)c1ccc(NS(=O)(=O)c2c(C)nc3sccn3c2=O)cc1	0	10µM	0	0	0	0
O=c1[nH]c(Cc2ccccn2)nc2scc(-c3ccccc3Cl)c12	0	?	0	0	?	0
Cc1ccc(-c2csc(-c3c[nH]c4ccccc34)n2)c(C)c1	78	0	36	0	0	0
CC(=O)Nc1cccc(C(=O)NCCc2ccco2)c1	77.6	0	26.2	0	0	0
Cc1ccc(/C=C2\C(=O)Nc3ccccc32)o1	0	0	18	0	0	0
COc1ccc(OC)c(Nc2nc(N)nc(CSc3nnc(N)s3)n2)c1	0	0	0	0	0	0
CCN1CCN(S(=O)(=O)c2ccc(Oc3ccccc3OC)cc2)CC1	0	?	0	-	0[5.75 µM]	0
COc1cc(OC)cc(-c2nnc(SCC(=O)Nc3cccc(C(=O)O)c3)s2)c1	0	0	0	-	0	0
COc1cc2c(cc1OC)C(=O)N1[C@H]3c4ccccc4OC[C@@H]3[C@H](c3ccccc3)[C@]1(C)C(=O)N2	-	?	-	-	?	0
Cc1nn(Cc2ccc(C(=O)Nc3ccc(C(=O)OC(C)C)cc3)o2)c(C)c1Cl	0	0	0	0	15µM	0
CC(C)(C)NS(=O)(=O)c1ccc(CCC(=O)NCc2ccco2)cc1	0	12µM	0	0	0	0
Cc1cc(/C=C(/C#N)c2nc3ccccc3[nH]2)c(C)n1-c1cc(C(=O)O)cc(C(=O)O)c1	0	0	0	0	0	0
CCOC(=O)C1CC2CC(C1)CN(C(=O)C1CCCCC1)C2 (configuration not stated)	0	?	0	-	0	0
O=C(NCc1ccncc1)c1ccc(Br)cc1	0	0	0	0	0	0
CC(=O)N1c2ccc(S(=O)(=O)N(C)C3CCCCC3)cc2CC1C (configuration not stated)	0	0	0	0	0	0
Cc1ccc(S(=O)(=O)Nc2nc3ccccc3nc2NCC2CCCO2)cc1 (configuration not stated)	0	0	0	0	0	0
O=S(=O)(NCc1cc(-c2ccccc2Cl)no1)c1ccccc1	0	0	0	0	0	0
CC(C)OP(=O)(OC(C)C)C(Nc1ccccc1)c1cccc2c1OCO2 (configuration not stated)	0	?	23	0	?	0
O=C(CNCc1cccs1)Nc1ccc(OC(F)(F)F)cc1	82	10µM	20	0	0	0
O=C(CCN1C(=O)/C(=C\c2cccs2)SC1=S)NC1=NCCS1	0	0	0	0	0	0
Clc1cc(Cl)cc(Nc2ncn[nH]2)c1	0	0	0	0	?	0
CCC1(O)CC2CN(CCc3c([nH]c4ccccc34)[C@@](C(=O)OC)(c3cc4c(cc3OC)N(C)C3[C@]45CCN4CC=C[C@@](CC)([C@@H](OC(C)=O)[C@]3(O)C(=O)OC)[C@H]45)C2)C1 (some centres not stated)	-	-	-	0	-	-
SMILES	Shiga inhibitor	Pf growth 96h	Cycloheximide cs	NS1 inh	Pf growth 48h	SARS PLpro yeast
CCOC(=O)c1sc(NC(=O)CSc2n[nH]c(-c3ccncc3)n2)c(C#N)c1C	0	-	0	0	0	0
Cc1ccc2[nH]c(=O)c(-c3noc(CC(C)C)n3)cc2c1	0	5.2µM	0	0	9.3µM	0
S=c1[nH]c2cc(-c3ccccc3)ccc2o1	0	0	0	0	0	0
CCCCn1nc(CC(=O)O)c2ccccc2c1=O	0	10µM	0	0	0	0
CCOC(=O)C1(C)NC(c2ccco2)C2C(=O)N(C)C(=O)C21 (configuration not stated)	0	0	0	0	0	0
COc1cccc(NC(=O)CSc2nnc3ccc(-c4ccccn4)nn23)c1	-	0	-	-	0	0
CN(C)c1ccc(/C=C2\C(=O)Nc3ccccc32)cc1	78	-	76	0	-	-
